Assay results: PubChem BioAssay AID493033 (ICCB-Longwood Screening Facility, Harvard Medical School, 2011)
Out of some 100,000 compounds screened, about 930 (0.93%) were called active. Shown is part of a subset that was picked to be rich in actives. Unmarked numbers belong to inactive results. No stated cut-off is given here; in the data, active means inhibition mostly above about 56% (no sharp cut-off); inactive means mostly below about 77%.

Target: Salicylate synthase (Mycobacterium tuberculosis (strain CDC 1551 / Oshkosh)) (UniProt P9WFX0)
Test: MbtI salicylate synthase inhibitors, primary screen, biochemical, fluorescence intensity (AID 493033)
Settings: purified MbtI enzyme, fluorescence intensity read-out, hits give high values, concentration not given here

Salicylate synthase (Mycobacterium tuberculosis (strain CDC 1551 / Oshkosh)), sequence (P9WFX0 whole entry, looked up): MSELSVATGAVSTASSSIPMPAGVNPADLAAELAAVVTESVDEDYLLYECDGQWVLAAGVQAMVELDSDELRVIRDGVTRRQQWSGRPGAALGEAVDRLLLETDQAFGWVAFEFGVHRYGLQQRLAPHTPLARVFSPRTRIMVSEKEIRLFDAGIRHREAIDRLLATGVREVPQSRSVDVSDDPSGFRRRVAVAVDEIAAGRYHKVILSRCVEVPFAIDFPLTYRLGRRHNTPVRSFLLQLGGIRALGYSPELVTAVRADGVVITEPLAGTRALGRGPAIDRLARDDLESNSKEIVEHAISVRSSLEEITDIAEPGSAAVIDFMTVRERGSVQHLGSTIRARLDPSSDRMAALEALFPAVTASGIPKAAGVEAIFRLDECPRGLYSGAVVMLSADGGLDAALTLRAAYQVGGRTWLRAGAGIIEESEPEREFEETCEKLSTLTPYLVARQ

Structure (SMILES)	inhibition
Cn1cccc1/C=C1\C(=O)NC(=S)N(c2ccccc2)C1=O	18.1%
COc1cc(C#N)ccc1Oc1nc(CN2CCOCC2)nc2scc(-c3cccs3)c12	18.1%
Cc1cc(N2CCN(c3ccccc3)CC2)n2c(nc3ccccc32)c1C#N	4.55%
O=C(NCC1CCN(c2ccc(S(=O)(=O)N3CCOCC3)cc2)CC1)Nc1cccc(F)c1	-7.4%
CC(O)CNc1nc2ccccc2n1CC(O)COCc1ccco1 (centres undefined)	-2.1%
Cc1ccc(NC(=O)CN2C(=O)OC(C)(C)C2(C)O)cc1 (centres undefined)	-10%
CCN(CC)c1ccc(C=C(C#N)C#N)c(OC(C)=O)c1	-99.2%
CCCCNC(=O)c1cccc(OC)c1	-2.5%
O=C(CS(=O)(=O)c1ccccc1)Nc1ccccc1O	-1.55%
c1ccc(OCc2nc(-c3ccccn3)n[nH]2)cc1	4.2%
N#Cc1ccc(NC(=O)CSc2ncn[nH]2)cc1	15.7%
N#Cc1c(-c2c(O)[nH]c3ccccc23)c2c(-c3ccncc3)[nH]nc2oc1=N	-1.15%
O=C(O)CCCN1C(=O)c2ccccc2Sc2ncccc21	4.25%
COC(=O)c1cccc(OCC(O)CNC2CCN(Cc3ccccc3)CC2)c1 (centres undefined)	12.9%
CC(=O)OC1=C(Sc2ccc(Cl)cc2)C(=O)CCC1	59.8% (active)
Cc1cc(C)nc(NNC(=S)Nc2ccc(S(=O)(=O)N3CCOCC3)cc2)n1	54.5%
c1ccc(Nc2nncs2)cc1	12.9%
O=C(CNCCCN1CCOCC1)Nc1cccc(C(F)(F)F)c1	14.8%
S=C(NCCc1ccc(Cl)cc1)Nc1ccccc1	-14.1%
CCn1c(C(C)C)n[nH]c1=S	2.75%
NCCCN1Cc2ccccc2C1	1.3%
CC(C)n1c(-c2ccncc2)n[nH]c1=S	93.6% (active)

Structure (SMILES)	inhibition
O=C(CSc1nnc(-c2cccs2)n1-c1ccccc1)OC1CCS(=O)(=O)C1 (centres undefined)	-45%
CC1=C(C(=O)OC2CCCC2)C(c2cc3c(cc2Cl)OCO3)C2=C(CCCC2=O)N1 (centres undefined)	116%
CCCn1c(SC(C(=O)NC(=O)NC)c2ccccc2)n[nH]c1=O (centres undefined)	-3.85%
O=C(CSc1ccc(Cl)cc1)N1CCc2ccccc21	-9.4%
Cc1occc1-c1nnc2n1N=C(c1ccc(-c3cc(Cl)ccc3Cl)o1)CS2	98% (active)
CCOC(=O)c1cc(-c2ccccc2)no1	-8.95%
O=C(CSc1nc(-c2ccccc2)nc2c1CCCC2)N/N=C/c1ccco1	-6.4%
Nn1c(SCC(=O)Nc2ccc(S(=O)(=O)N3CCCC3)cc2)nnc1-c1ccccc1	87.7% (active)
CC(C)Sc1n[nH]c(=S)n1N	98.2% (active)
CNC(=O)O/N=C/c1nn(C(C)=O)cc1Br	2.45%
Cn1c(SCc2nc(-c3cccs3)no2)nnc1-c1ccncc1	-11.6%
c1ccc(Cc2nn3c(Cn4cnc5ccccc54)nnc3s2)cc1	65.2% (active)
COc1ccc(Cc2n[nH]c(=S)n2NC(=O)Nc2ccc(C)cc2)cc1	92.9% (active)
CC1=NOC(=O)C1C(c1cccc(Br)c1)c1c(C)[nH]n(-c2ccccc2)c1=O (centres undefined)	98.3% (active)
COc1ccc(Cc2nnc(SCC(=O)Nc3ccc(S(=O)(=O)N4CCCCCC4)cc3)o2)cc1	-15.5%
COC(=O)c1ccc(CSCC(=O)Nc2ccc(C)c(C)c2)o1	-3.9%
CN=Cc1cc(-c2ccccc2)sc1S	95.8% (active)
COCCn1cnc2ccccc21	-7.65%
Cc1occc1-c1nnc2sc(Cc3cccc4ccccc34)nn12	79.1%
FC(F)(F)c1cccc(-n2c(-c3ccncc3)n[nH]c2=S)c1	6%
CN(C)c1ccc(-c2ncnn2-c2ccccc2)cc1	-9.6%
O=C(CSc1ccc2ccccc2c1)N1CCN(C(=O)c2ccco2)CC1	-5.25%

Structure (SMILES)	inhibition
O=C(CSc1nnc2n1CCCCC2)N(Cc1cccs1)c1ccc2c(c1)OCCO2	-10.9%
CSc1cc(-c2ccc(F)cc2)nn1S(=O)(=O)c1cccc(C(F)(F)F)c1	-4.6%
Oc1c(C(c2cccnc2)N2CCOCC2)ccc2cccnc12 (centres undefined)	91.7% (active)
Cc1noc(C)c1COc1ccc(C(=O)OCCN2C(=O)c3ccccc3C2=O)cc1	-17.5%
CC(C)Cn1nccc1N	-12%
Cc1nc(SCC(=O)c2ccc(NS(C)(=O)=O)cc2)n(C2CCCCC2)c1C	-5.8%
COc1ccc(OC)c(NC(=O)CS)c1	97.5% (active)
Cc1cc(C)nc(SCc2nnc(SCC(=O)N3c4ccccc4Sc4ccc(Cl)cc43)o2)n1	-20.7%
Cc1csc(/C(C#N)=N/OC(=O)c2ccco2)n1	6.4%
Cc1ccccc1NC(=O)COC(=O)c1ccccc1	16.1%
Nc1nnc(SCc2ccccc2)s1	38.8%
O=C(/C=C\c1cn(-c2ccccc2)nc1-c1cccs1)N1CCOCC1	-50.8%
Cc1cc(C)n(C(=O)C2CC=CCC2C(=O)O)n1 (centres undefined)	-7.4%
CCOC(=O)N1CCN(C(=O)COC(=O)c2cccc(S(C)(=O)=O)c2)CC1	-7.25%
Cc1ccc(Sc2c(C)[nH]n(-c3ccccc3)c2=O)cc1	-4.4%
COc1ccc(NC(=S)N2CCCCC2)cc1	-6.7%
COC(=O)c1cccc(Cn2nc(C)c(Cl)c2C)c1	-1.2%
CCOc1cc2c(cc1OCC)C(CC(=O)O)N(C(=O)Nc1ccc(OC)cc1)CC2 (centres undefined)	26.9%
CN(C(=O)CSc1cccc[n+]1[O-])C1CCCCC1	2.9%
Cc1ccc2[nH]c3c(c2c1)CCCC3O (centres undefined)	53.3%
